What all share (test): NCI-60 one-dose screen, 48 h (100 = growth as untreated, 0 = no growth, -100 = all killed)
What all share (details): 10 µM unless noted

Experiment [1] deals with T-47D breast.
The subject of experiment [2] is BT-549 breast.
In experiment [3] the test system is MDA-MB-435 melanoma.
Experiment [4] deals with SW-620 colon.
Experiment [5] concerns MCF7 breast.
Experiment [6] concerns HCT-116 colon.
Experiment [7] concerns HCC-2998 colon.
Experiment [8] has as its system KM12 colon.

This is part of a sample that, as a whole, favours compounds with a hit. Of some 83,000 tested, about 20% had one in any assay.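 Each cell line was grown in a 96-well plate and treated with one concentration of compound for 48 hours. Values below 10 were considered active.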 A number with no mark means an inactive call. The source made the active and inactive calls.

The values that follow come from PubChem BioAssay (NCI).

Take `O=C1/C(=C/c2cccc(Br)c2)COc2ccc(O)c(O)c21`: the growth in experiment [1] was -14.3% (active); in experiment [2] it was -19.2% (active); in experiment [3], -34.7% (active); in experiment [4], -25.1% (active); in experiment [5], 6.49% (active); in experiment [6], -51% (active). Further, the growth was -58.8% (active) in experiment [7] and -60.9% (active) in experiment [8].
Regarding `CC(=O)[C@H]1CC[C@]2(C)[C@@H]1CC[C@@H]1[C@@]3(C)C/C(=C/c4cccnc4)C(=O)C(C)(C)[C@@H]3CC[C@]12C`, the growth in experiment [1] was 13.6%; in experiment [2], 50.6%; in experiment [3] it was 75.1%; in experiment [4], 61.9%; in experiment [5] it was 34.8%; in experiment [6], 33.2%. In addition, the growth in experiment [7] is 99.9%; in experiment [8] it was 49.1%.
For `CCCCN(CCC#N)C(N)=O`, the growth is 100% in experiment [1]; 109% in experiment [2]; 110% in experiment [3]; 99.2% in experiment [4]; 105% in experiment [5]; 106% in experiment [6]. The growth is 103% in experiment [7] and 105% in experiment [8].
As to `COC(=O)c1c(C)nc(C)c2c1C(=O)C(Br)=C(NCCCCO)C2=O`, the growth in experiment [1] was 76.9%; in experiment [2] it was 91.2%; in experiment [3], -25.3% (active); in experiment [4] it was 67.8%; in experiment [5] it was 37.8%; in experiment [6], 34.3%. For the same compound, the values for the growth in experiment [7] and in experiment [8] were 78.7% and 61.9%, respectively.
In the case of `O=C(OCC(O)(CO)C(=O)NC12CC3CC(CC(C3)C1)C2)c1ccc(Cl)cc1` (stereo not given), the growth in experiment [1] was 88.9%; in experiment [2], 102%; in experiment [3], 101%; in experiment [4], 103%; in experiment [5], 91.6%; in experiment [6], 99.8%. Also, the growth was 106% in experiment [7] and 103% in experiment [8].
Regarding `Cc1c(C)c2c(c(C)c1OC(=O)CCC(=O)[O-])CCC(C)(CCCCCCCCCCC[P+](c1ccccc1)(c1ccccc1)c1ccccc1)O2` (stereo not given), the growth was -41.6% (active) in experiment [1]; -60.2% (active) in experiment [2]; -89% (active) in experiment [3]; 9.14% (active) in experiment [4]; -28.2% (active) in experiment [5]; -9.97% (active) in experiment [6]. The growth in experiment [7] was -70.3% (active); in experiment [8], -87.7% (active).
Turning to `O=C(O)CCCN1C(=O)CSC1=S`, the growth in experiment [1] was 97.7%; in experiment [2], 99.8%; in experiment [3] it was 97.7%; in experiment [4] it was 114%; in experiment [5], 90.9%; in experiment [6], 102%. For the same compound, the growth in experiment [7] is 104%; in experiment [8], 101%.
Consider `Cc1ccc(NC(=O)c2ccc(Nc3ncnc4c3cnn4-c3cccc(F)c3)cc2)cc1`, for which the growth in experiment [1] was 92.6%; in experiment [2], 99.7%; in experiment [3], 100%; in experiment [4] it was 101%; in experiment [5] it was 96.5%; in experiment [6], 101%. Further, the growth in experiment [7] is 107%; in experiment [8], 102%.
Consider `O=C(NCCN1CCOCC1)c1cncnc1Nc1ccc2c(ccn2Cc2ccccn2)c1`, for which the growth in experiment [1] was 98.3%; in experiment [2], 102%; in experiment [3], 99.9%; in experiment [4], 98%; in experiment [5], 97.8%; in experiment [6], 105%. The values for the growth in experiment [7] and in experiment [8] were 100% and 107%, respectively.
Consider `CN1CCN(c2ccc(Nc3ncc4[nH]c(=O)n(Cc5ccccc5N)c4n3)cc2)CC1`, for which the growth in experiment [1] is 75.3%; in experiment [2], 97.8%; in experiment [3] it was 104%; in experiment [4], 95.3%; in experiment [5], 87.8%; in experiment [6], 91.5%. Moreover, the results for the growth in experiment [7] and in experiment [8] were 96.4% and 101%, respectively.
Regarding `CN1CC(c2ccccc2)C(C(=O)c2ccc(Br)cc2)C12C(=O)Nc1ccccc12` (stereo not given), the growth was 81.5% in experiment [1]; 111% in experiment [2]; 106% in experiment [3]; 95.4% in experiment [4]; 98.5% in experiment [5]; 86.3% in experiment [6]. Besides, the growth in experiment [7] was 99.7%; in experiment [8], 101%.
As for `C=C1C(=O)O[C@H]2[C@H]1CC/C(CNC(=O)/C=C/c1cc(OC)c(OC)c(OC)c1)=C\CC[C@@]1(C)O[C@@H]21`, the growth is -65% (active) in experiment [1]; -17.8% (active) in experiment [2]; -60.3% (active) in experiment [3]; -21.6% (active) in experiment [4]; -8.09% (active) in experiment [5]; -65.6% (active) in experiment [6]. Besides, the growth was -79% (active) in experiment [7] and 38.8% in experiment [8].
`COc1cc(OC)cc(C(=O)Nc2cnc(Nc3ccc(N4CCOCC4)nc3)nc2Oc2ccc(C(F)(F)F)cc2)c1`: the growth in experiment [1] was 69.9%; in experiment [2], 77.5%; in experiment [3], 74.9%; in experiment [4], 71.2%; in experiment [5], 59.1%; in experiment [6], 16.1%. The growth is 99.9% in experiment [7] and 88% in experiment [8].
On to `COC1CC(O)C2=C(CC3C(/C(C)=C\CC=C(C)C)CCC3(C)O2)C1=O` (stereo not given), for which the growth is 94.9% in experiment [1]; 107% in experiment [2]; 109% in experiment [3]; 104% in experiment [4]; 99.4% in experiment [5]; 98.9% in experiment [6]. Further, the growth was 105% in experiment [7] and 107% in experiment [8].
In the case of `CSc1nc(N)c2c(n1)NC(c1ccccc1)C1CCc3ccccc3C1=N2` (stereo not given), the growth was 33.5% in experiment [1]; 73.9% in experiment [2]; 55.9% in experiment [3]; 67.7% in experiment [4]; 57.1% in experiment [5]; 32.3% in experiment [6]. Moreover, the figures for the growth in experiment [7] and in experiment [8] were 88.8% and 48.3%, respectively.
